Source: PubChem BioAssay (National Center for Advancing Translational Sciences (NCATS))
KB-3-1 tox: kills parental KB-3-1 adenocarcinoma cells; Potency, µM (doses to about 46.1 µM), actives largely listed as cytotoxic; KB-3-1 viability, CellTiter-Glo ATP luminescence, 72 h; actives 1.4% (n = 400,000); note: nearly all actives have a fitted effect of over 60% in size
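Here the drug-naive KB-3-1 line serves as comparator for MDR sub-line selectivity; cells received compound titrations, 72 h at 37 °C, then CellTiter-Glo readout.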
DRD3 antagonist: blocks the human D3 dopamine receptor | P35462 | actives 2.5% (n = 360,000) | D3R cells, DiscoveRx beta-arrestin luminescence, antagonist mode; hits give low values | AID 652054 | max response, negative = inhibition, %; in the data active = max response below about -50%; inconclusive = no clear call, values can overlap the other calls
Target sequence (P35462 whole entry, looked up): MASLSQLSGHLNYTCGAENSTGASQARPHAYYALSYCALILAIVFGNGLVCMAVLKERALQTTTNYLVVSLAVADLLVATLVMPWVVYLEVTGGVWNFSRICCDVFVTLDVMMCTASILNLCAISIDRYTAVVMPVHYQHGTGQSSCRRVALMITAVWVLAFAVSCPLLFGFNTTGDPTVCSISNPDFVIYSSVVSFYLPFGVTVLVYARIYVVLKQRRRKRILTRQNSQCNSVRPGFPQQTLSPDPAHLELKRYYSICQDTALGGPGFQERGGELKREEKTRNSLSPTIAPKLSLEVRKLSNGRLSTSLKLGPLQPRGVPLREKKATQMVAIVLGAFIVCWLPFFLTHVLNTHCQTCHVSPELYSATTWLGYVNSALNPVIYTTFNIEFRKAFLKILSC
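Cells expressing the human receptor were seeded at 1500 cells/well, incubated overnight at 37 degrees C in 5% CO2, then exposed to library compounds with dopamine controls for 90 minutes at 37 degrees C before luminescent detection.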
SW480 rerep: inducers of DNA re-replication in SW480 colon cancer cells | SW480 DNA re-replication, Hoechst DNA content imaging, 48 h | Potency, µM (top dose mostly 46.1 µM), most hits filed as activators | actives 1.8% (n = 340,000); note: nearly all actives have a fitted effect of over 55% in size
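Readout is total intensity of Hoechst-stained nuclei, excited at 405 nm and collected at 500-530 nm. Compound treatment lasted 48 hr at 37 C in 5% CO2 before staining.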
D3 ag: agonists of human D3 dopamine receptor; P35462; D3R DiscoveRx beta-arrestin cells, luminescence, 90 min; max activation, %; actives 0.58% (n = 410,000); in the data active = max activation above about 30%
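Agonist mode: compounds and dopamine controls were applied to plated cells for 90 min at 37 degrees C after an overnight attachment at 1500 cells/well. Luminescent read-out followed 30 - 60 minutes at room temperature with DiscoveRx detection reagent.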
KB-V1 cytotox: kills drug-selected multidrug resistant KB-V1 cells. actives 3.4% (n = 400,000). KB-V1 MDR cells viability, CellTiter-Glo, 72 h. Potency, µM (series often up to 46.1 µM), actives largely listed as cytotoxic; note: nearly all actives have a fitted effect of over 60% in size
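Cytotoxicity via CellTiter-Glo luminescence after 72 h compound exposure at 37 degrees C. Cells: drug-selected KB-V1 line, DMEM phenol-red free plus 10% FBS. Compounds tested at multiple concentrations; normalized data fitted to concentration-effect curves.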
MCF10A rereplic: induces DNA re-replication in MCF 10a normal breast cells. MCF 10A DNA re-replication, Hoechst nuclear intensity, 48 h. Potency, µM (highest dose often 46.1 µM), actives largely listed as activators. actives 2.9% (n = 350,000). AID 624296; note: nearly all actives have a fitted effect of over 50% in size
Large screens that a line does not name were inactive; ! = a repeat was not active. Sampled rows, rich in hits. Any-hit rate of the full collection: about 8.9%. Unless noted, calls come from the whole dose curve; as a rule, active = well fitted curve in the direction sought with a large enough effect; inconclusive = small, poorly fitted or top-dose-only effect, or another doubt; inactive = no such curve, though single readings can be large; an effect the other way counts as inactive or inconclusive.

Cc1ccc(S(=O)(=O)N2CCC(N3CCN(Cc4ccccc4)C(=O)C3=O)CC2)cc1C	none (no result: DRD3 antagonist, SW480 rerep, MCF10A rereplic)
COc1ccc(-c2ccc(C(=O)NCc3ccco3)c3occc23)c(C)c1	KB-V1 cytotox inconclusive (no result: SW480 rerep, MCF10A rereplic)
CCOCCc1nn2c(=O)cc(COC(=O)c3ccc4c(c3)OCO4)nc2s1	none (no result: DRD3 antagonist, SW480 rerep, MCF10A rereplic)
CCN(CC)C(=O)C1CCCN(Cc2cccc(F)c2)C1 (stereo unspecified)	KB-V1 cytotox inconclusive
COc1cccc(C(=O)Nc2ccccc2C(=O)OCc2cc(=O)n3c4c(sc3n2)CCCC4)c1	none (no result: KB-3-1 tox, DRD3 antagonist, SW480 rerep, KB-V1 cytotox, MCF10A rereplic)
CC1=C(C(=O)Nc2ccccc2F)C(c2ccsc2)C2=C(CC(C)(C)CC2=O)N1 (stereo unspecified)	KB-3-1 tox inconclusive, SW480 rerep inconclusive
Cc1cc(C)cc(-n2c(SCC(N)=O)nc3c(oc4ccccc43)c2=O)c1	none (no result: DRD3 antagonist, SW480 rerep, MCF10A rereplic)
C=CCNC(=S)N/N=C(\C)c1cccc(NC(C)=O)c1	none
CCOC(=O)C(C(=O)Nc1ccccc1)C1CCCCC1 (stereo unspecified)	none
CCOc1ccc(C(c2c(NC(=O)c3ccco3)sc(C)c2C)N2CCOCC2)cc1 (stereo unspecified)	KB-3-1 tox inconclusive, MCF10A rereplic 21µM
CCCCCCCCCCCNC(=O)c1ccoc1C	DRD3 antagonist inconclusive, MCF10A rereplic 26µM
COC(=O)CCc1c(C)[nH]c(C(=O)OCc2ccccc2)c1C	none
COc1cc(/C=C2\SC(=O)N(c3cccc(Cl)c3)C2=O)cc([N+](=O)[O-])c1O	DRD3 antagonist -61.8
CC12C(=O)N(c3nccs3)C(=O)C1(C)C1CCC2O1 (stereo unspecified)	SW480 rerep inconclusive
Clc1ccc(CNc2ccc(CNc3ncn[nH]3)cc2)cc1	KB-3-1 tox inconclusive, KB-V1 cytotox 18µM
Clc1cccc2c3c([nH]c12)CCNC3	DRD3 antagonist -60
COCCn1c(=O)[nH]c2cc(C(=O)N3CCN(c4ccc(Cl)cc4)CC3)ccc2c1=O	KB-3-1 tox 14.6µM!, KB-V1 cytotox inconclusive, MCF10A rereplic inconclusive
O=S(=O)(c1cccc(C(F)(F)F)c1)n1c(/C=C/c2ccccc2)nc2ccccc21	none (no result: KB-3-1 tox, DRD3 antagonist, SW480 rerep, KB-V1 cytotox, MCF10A rereplic)
Cc1cc(Br)cc2c(C(=O)NCC3CCCO3)cc(-c3cccs3)nc12 (stereo unspecified)	SW480 rerep inconclusive, MCF10A rereplic 15µM (no result: KB-3-1 tox, KB-V1 cytotox)
Nc1c(C(=O)N/N=C/c2ccc(F)cc2)oc2nc(-c3ccccc3)cc(-c3ccco3)c12	MCF10A rereplic 20.6µM
O=C(COCc1cc(-c2ccc3c(c2)OCO3)on1)Nc1cccc(O)c1	none (no result: DRD3 antagonist, SW480 rerep, MCF10A rereplic)
O=C(NNc1ncc(C(F)(F)F)cc1Cl)c1ccc(Cl)c(Cl)c1	none
CCOc1ccccc1N(CC(=O)NC(C)(C)C)C(=O)Cn1nnc(-c2ccc(C)o2)n1	KB-V1 cytotox 2.91µM
CCOC(=O)C(=CNc1ccc(C)cc1C)C(=O)OCC	none
CCOc1ccc(-n2c(=S)sc3c(=O)[nH]c(SCC(=O)NC4CCCCC4)nc32)cc1	none (no result: SW480 rerep, MCF10A rereplic)
COc1cccc(CCc2ccccc2OCC(CN(C)C)OC(=O)CCC(=O)O)c1 (stereo unspecified)	SW480 rerep 30µM (no result: DRD3 antagonist)
CCOc1ccc(/C=C/c2ccc3ccccc3n2)cc1OCC	KB-3-1 tox inconclusive (no result: DRD3 antagonist, SW480 rerep, D3 ag, MCF10A rereplic)
CC1=NN(c2ccccc2)C(=O)/C1=C/c1c(O)n(-c2ccc(F)cc2)[nH]c1=O	KB-3-1 tox 21µM, DRD3 antagonist inconclusive, SW480 rerep inconclusive, KB-V1 cytotox 7.3µM
CC1CCc2onc(C(=O)N3CCN(c4ccc(F)cc4)CC3)c2C1 (stereo unspecified)	none (no result: KB-3-1 tox, DRD3 antagonist, SW480 rerep, KB-V1 cytotox, MCF10A rereplic)
COC(=O)c1ccccc1NC(=O)CCC(=O)N1CC(C)Sc2ccccc21 (stereo unspecified)	none (no result: KB-3-1 tox, DRD3 antagonist, SW480 rerep, KB-V1 cytotox, MCF10A rereplic)
Cc1cccc(/C=C/c2cccs2)n1	KB-3-1 tox 2.3µM (no result: DRD3 antagonist, SW480 rerep, D3 ag, MCF10A rereplic)
CCOc1cc(N2CCOCC2)c(OCC)cc1NC(=O)c1nn(CC)c(=O)c2ccccc12	KB-3-1 tox inconclusive, KB-V1 cytotox 3.66µM, MCF10A rereplic inconclusive
COc1ccc(CN2CCN(Cc3c[nH]c4ccccc34)CC2)cc1	DRD3 antagonist inconclusive, SW480 rerep inconclusive
CC1CCCCN1C(=O)c1cccc(NC2=C(Cl)C(=O)N(Cc3ccccc3)C2=O)c1 (stereo unspecified)	KB-3-1 tox inconclusive, SW480 rerep inconclusive, KB-V1 cytotox inconclusive, MCF10A rereplic 23µM
CC(C)(C)c1ccc(S(=O)(=O)NCC(=O)N2CCCC2)cc1	SW480 rerep 5.8µM
CCCc1cc(=O)oc2cc(C)cc(OCC(=O)Nc3cccnc3)c12	SW480 rerep 23.1µM
CCC1N=C(SC)NC(C)=C1C(=O)c1ccccc1 (stereo unspecified)	none
CCCN1C(=O)C(O)(C2CC(=O)CC(C)(C)O2)c2ccccc21 (stereo unspecified)	KB-3-1 tox inconclusive, SW480 rerep 16µM, KB-V1 cytotox inconclusive, MCF10A rereplic inconclusive
COc1ccc(-c2nc3ccccc3n3c(-c4cccc(C)c4)c4c(=O)n(C)c(=O)n(C)c4c23)cc1	none (no result: DRD3 antagonist, SW480 rerep, MCF10A rereplic)
CCCCCCOc1ccc(-c2nc3ccc(Br)cc3c(=O)o2)cc1	none (no result: DRD3 antagonist, SW480 rerep, MCF10A rereplic)
CC(Oc1ccccc1F)c1nnc(SCC(=O)Nc2ccc(N3CCOCC3)cc2)o1 (stereo unspecified)	none
CC[N+](CC)(CC#Cc1ccccc1)CC#Cc1ccccc1	KB-3-1 tox 8.2µM
O=C(CN1CCCCC1)Nc1ccc(F)c(Cl)c1	DRD3 antagonist -58.3, MCF10A rereplic inconclusive
CCc1c(C)nc2ncnn2c1NCCc1ccc(OC)c(OC)c1	KB-3-1 tox 23µM, KB-V1 cytotox 9.2µM
CC(=O)NC(c1cccs1)c1cc(F)c2cccnc2c1O (stereo unspecified)	KB-3-1 tox 10µM, SW480 rerep inconclusive (no result: DRD3 antagonist, D3 ag)
